According to the supplement of paper PMC7261846:
Where a name gives a salt, the structure may show the parent alone. ± gives the uncertainty stated by the source.

Tested on: Candida albicans SNY425 biofilm
Test: biofilm OD600 with compound plus antifungal (OD600 (absorbance)); higher = more biofilm remaining
[1] = assay detail: disruption of 24-h mature biofilm (compound + antifungal for a second 24 h)
[2] = assay detail: sustained inhibition (compound + antifungal during 90-min adherence and 24-h growth)

In the case of `CC(C)CC(=O)N[C@H](C(=O)N[C@H](C(=O)N[C@@H](CC(C)C)[C@@H](O)CC(=O)N[C@@H](C)C(=O)N[C@@H](CC(C)C)[C@@H](O)CC(=O)O)C(C)C)C(C)C` [Pepstatin A] + OC(Cn1cncn1)(Cn1cncn1)c1ccc(F)cc1F [fluconazole] (first compound 12.5 µM), the “biofilm OD600” value [1] is reported as 0.255 ± 0.007 and the “biofilm OD600” value [2] is reported as 0.144 ± 0.0099.

`CC1(C)C[C@@H]1C(=O)N/C(=C\CCCCSC[C@H](N)C(=O)O)C(=O)O` [Cilastatin] + C[C@@H]1[C@H](O)[C@@H](C)/C=C/C=C/C=C/C=C/C=C/C=C/C=C/[C@H](O[C@@H]2O[C@H](C)[C@@H](O)[C@H](N)[C@@H]2O)C[C@@H]2O[C@](O)(C[C@@H](O)C[C@@H](O)[C@H](O)CC[C@@H](O)C[C@@H](O)CC(=O)O[C@H]1C)C[C@H](O)[C@H]2C(=O)O [amphotericin B] (first compound 12.5 µM) was tested, and the “biofilm OD600” value [1] was 0.293 ± 0.012 and the “biofilm OD600” value [2] was 0.211 ± 0.015.

With `CC(C)CN(C[C@@H](O)[C@H](Cc1ccccc1)NC(=O)O[C@H]1CCOC1)S(=O)(=O)c1ccc(N)cc1` [amprenavir] + C[C@@H]1[C@H](O)[C@@H](C)/C=C/C=C/C=C/C=C/C=C/C=C/C=C/[C@H](O[C@@H]2O[C@H](C)[C@@H](O)[C@H](N)[C@@H]2O)C[C@@H]2O[C@](O)(C[C@@H](O)C[C@@H](O)[C@H](O)CC[C@@H](O)C[C@@H](O)CC(=O)O[C@H]1C)C[C@H](O)[C@H]2C(=O)O [amphotericin B] (first compound 12.5 µM) the “biofilm OD600” value [1] was 0.283 ± 0.009 and the “biofilm OD600” value [2] was 0.232 ± 0.011.

With `C[C@H](NC(=O)[C@@H]1CCCN1C(=O)[C@@H]1CCCN1C(=O)[C@@H](O)[C@H](N)Cc1ccccc1)C(N)=O` [Apstatin] + OC(Cn1cncn1)(Cn1cncn1)c1ccc(F)cc1F [fluconazole] (first compound 12.5 µM) the “biofilm OD600” value [1] was 0.287 ± 0.01 and the “biofilm OD600” value [2] was 0.118 ± 0.0072.

`NC(N)=NCCC[C@H](NC(=O)[C@@H]1CCCN1C(=O)[C@H](N)Cc1ccccc1)C(=O)CCl` + OC(Cn1cncn1)(Cn1cncn1)c1ccc(F)cc1F [fluconazole] (first compound 12.5 µM) was tested, and the “biofilm OD600” value [1] was 0.269 ± 0.0072 and the “biofilm OD600” value [2] was 0.159 ± 0.011.

With `CCCCC[C@H](CC(=O)NO)C(=O)N[C@H](C(=O)N1CCC[C@H]1CO)C(C)C` [Actinonin] + C[C@@H]1[C@H](O)[C@@H](C)/C=C/C=C/C=C/C=C/C=C/C=C/C=C/[C@H](O[C@@H]2O[C@H](C)[C@@H](O)[C@H](N)[C@@H]2O)C[C@@H]2O[C@](O)(C[C@@H](O)C[C@@H](O)[C@H](O)CC[C@@H](O)C[C@@H](O)CC(=O)O[C@H]1C)C[C@H](O)[C@H]2C(=O)O [amphotericin B] (first compound 12.5 µM) the “biofilm OD600” value [1] was 0.255 ± 0.017 and the “biofilm OD600” value [2] was 0.191 ± 0.0077.

In the case of `NCC1CCC(C(=O)N[C@@H](Cc2ccccc2)C(=O)Nc2ccc(CC(=O)O)cc2)CC1` (some centres not stated) + C[C@@H]1[C@H](O)[C@@H](C)/C=C/C=C/C=C/C=C/C=C/C=C/C=C/[C@H](O[C@@H]2O[C@H](C)[C@@H](O)[C@H](N)[C@@H]2O)C[C@@H]2O[C@](O)(C[C@@H](O)C[C@@H](O)[C@H](O)CC[C@@H](O)C[C@@H](O)CC(=O)O[C@H]1C)C[C@H](O)[C@H]2C(=O)O [amphotericin B] (first compound 12.5 µM), the “biofilm OD600” value [1] is reported as 0.271 ± 0.0064 and the “biofilm OD600” value [2] is reported as 0.182 ± 0.017.

With `O=C(NCCCCN1CCOCC1)c1cc2ccccc2o1` + CC[C@H](C)C[C@H](C)CCCCCCCCC(=O)N[C@H]1C[C@@H](O)[C@@H](NCCN)NC(=O)[C@@H]2[C@@H](O)CCN2C(=O)[C@H]([C@H](O)CCN)NC(=O)[C@H]([C@H](O)[C@@H](O)c2ccc(O)cc2)NC(=O)[C@@H]2C[C@@H](O)CN2C(=O)[C@H]([C@@H](C)O)NC1=O [caspofungin] (first compound 12.5 µM) the “biofilm OD600” value [1] was 0.251 ± 0.014 and the “biofilm OD600” value [2] was 0.202 ± 0.01.

With `CC(C)c1nc(CN(C)C(=O)N[C@H](C(=O)N[C@@H](Cc2ccccc2)C[C@H](O)[C@H](Cc2ccccc2)NC(=O)OCc2cncs2)C(C)C)cs1` [ritonavir] + C[C@@H]1[C@H](O)[C@@H](C)/C=C/C=C/C=C/C=C/C=C/C=C/C=C/[C@H](O[C@@H]2O[C@H](C)[C@@H](O)[C@H](N)[C@@H]2O)C[C@@H]2O[C@](O)(C[C@@H](O)C[C@@H](O)[C@H](O)CC[C@@H](O)C[C@@H](O)CC(=O)O[C@H]1C)C[C@H](O)[C@H]2C(=O)O [amphotericin B] (first compound 12.5 µM) the “biofilm OD600” value [1] was 0.246 ± 0.0053 and the “biofilm OD600” value [2] was 0.146 ± 0.0034.

In the case of `N=C(N)Nc1ccc(C(=O)Oc2ccc3cc(C(=N)N)ccc3c2)cc1` [Nafamostat mesylate] + C[C@@H]1[C@H](O)[C@@H](C)/C=C/C=C/C=C/C=C/C=C/C=C/C=C/[C@H](O[C@@H]2O[C@H](C)[C@@H](O)[C@H](N)[C@@H]2O)C[C@@H]2O[C@](O)(C[C@@H](O)C[C@@H](O)[C@H](O)CC[C@@H](O)C[C@@H](O)CC(=O)O[C@H]1C)C[C@H](O)[C@H]2C(=O)O [amphotericin B] (first compound 12.5 µM), the “biofilm OD600” value [1] is reported as 0.257 ± 0.012 and the “biofilm OD600” value [2] is reported as 0.171 ± 0.011.

`CC(C)C[C@@H](C=O)NC(=O)[C@H](CC(C)C)NC(=O)[C@H](CC(C)C)NC(=O)OCc1ccccc1` + C[C@@H]1[C@H](O)[C@@H](C)/C=C/C=C/C=C/C=C/C=C/C=C/C=C/[C@H](O[C@@H]2O[C@H](C)[C@@H](O)[C@H](N)[C@@H]2O)C[C@@H]2O[C@](O)(C[C@@H](O)C[C@@H](O)[C@H](O)CC[C@@H](O)C[C@@H](O)CC(=O)O[C@H]1C)C[C@H](O)[C@H]2C(=O)O [amphotericin B] (first compound 12.5 µM) was tested, and the “biofilm OD600” value [1] was 0.29 ± 0.0045 and the “biofilm OD600” value [2] was 0.209 ± 0.017.

For `O=C1Nc2ccc([N+](=O)[O-])cc2C1=O` [5-Nitroisatin] + C[C@@H]1[C@H](O)[C@@H](C)/C=C/C=C/C=C/C=C/C=C/C=C/C=C/[C@H](O[C@@H]2O[C@H](C)[C@@H](O)[C@H](N)[C@@H]2O)C[C@@H]2O[C@](O)(C[C@@H](O)C[C@@H](O)[C@H](O)CC[C@@H](O)C[C@@H](O)CC(=O)O[C@H]1C)C[C@H](O)[C@H]2C(=O)O [amphotericin B] (first compound 12.5 µM), the “biofilm OD600” value [1] was 0.256 ± 0.005 and the “biofilm OD600” value [2] was 0.159 ± 0.013.

For `CCCCCCCCCC(=O)N[C@@H](CCCN=C(N)N)C(=O)N[C@H](C(=O)N[C@@H](CCCCN)C(=O)N[C@@H](CCCN=C(N)N)C(=O)CCl)C(C)C` + CC[C@H](C)C[C@H](C)CCCCCCCCC(=O)N[C@H]1C[C@@H](O)[C@@H](NCCN)NC(=O)[C@@H]2[C@@H](O)CCN2C(=O)[C@H]([C@H](O)CCN)NC(=O)[C@H]([C@H](O)[C@@H](O)c2ccc(O)cc2)NC(=O)[C@@H]2C[C@@H](O)CN2C(=O)[C@H]([C@@H](C)O)NC1=O [caspofungin] (first compound 4 µM), the “biofilm OD600” value [1] was 0.18 ± 0.013 and the “biofilm OD600” value [2] was 0.141 ± 0.018.

For `CCCC[C@@H](C=O)NC(=O)OC(C)(C)C` + CC[C@H](C)C[C@H](C)CCCCCCCCC(=O)N[C@H]1C[C@@H](O)[C@@H](NCCN)NC(=O)[C@@H]2[C@@H](O)CCN2C(=O)[C@H]([C@H](O)CCN)NC(=O)[C@H]([C@H](O)[C@@H](O)c2ccc(O)cc2)NC(=O)[C@@H]2C[C@@H](O)CN2C(=O)[C@H]([C@@H](C)O)NC1=O [caspofungin] (first compound 12.5 µM), the “biofilm OD600” value [1] was 0.254 ± 0.0097 and the “biofilm OD600” value [2] was 0.167 ± 0.0058.

For `NCC1CCC(C(=O)N[C@@H](Cc2ccccc2)C(=O)Nc2ccc(CC(=O)O)cc2)CC1` (some centres not stated) + OC(Cn1cncn1)(Cn1cncn1)c1ccc(F)cc1F [fluconazole] (first compound 12.5 µM), the “biofilm OD600” value [1] was 0.251 ± 0.0096 and the “biofilm OD600” value [2] was 0.13 ± 0.018.

With `CC(C)CN(C[C@@H](O)[C@H](Cc1ccccc1)NC(=O)O[C@H]1CCOC1)S(=O)(=O)c1ccc(N)cc1` [amprenavir] + OC(Cn1cncn1)(Cn1cncn1)c1ccc(F)cc1F [fluconazole] (first compound 12.5 µM) the “biofilm OD600” value [1] was 0.264 ± 0.0069 and the “biofilm OD600” value [2] was 0.16 ± 0.011.

With `O=C[C@@H]1CCCN1C(=O)[C@@H]1CCCN1C(=O)OCc1ccccc1` [Z-Prolyl-prolinal] + C[C@@H]1[C@H](O)[C@@H](C)/C=C/C=C/C=C/C=C/C=C/C=C/C=C/[C@H](O[C@@H]2O[C@H](C)[C@@H](O)[C@H](N)[C@@H]2O)C[C@@H]2O[C@](O)(C[C@@H](O)C[C@@H](O)[C@H](O)CC[C@@H](O)C[C@@H](O)CC(=O)O[C@H]1C)C[C@H](O)[C@H]2C(=O)O [amphotericin B] (first compound 12.5 µM) the “biofilm OD600” value [1] was 0.262 ± 0.013 and the “biofilm OD600” value [2] was 0.156 ± 0.0083.

`C[C@]1(Cn2ccnn2)[C@H](C(=O)O)N2C(=O)C[C@H]2S1(=O)=O` [Tazobactam] + OC(Cn1cncn1)(Cn1cncn1)c1ccc(F)cc1F [fluconazole] (first compound 12.5 µM) was tested, and the “biofilm OD600” value [1] was 0.283 ± 0.011 and the “biofilm OD600” value [2] was 0.12 ± 0.0072.

With `O=C(O)CNC(=O)C(CS)Cc1ccccc1` (racemic) [DL-Thiorphan] + OC(Cn1cncn1)(Cn1cncn1)c1ccc(F)cc1F [fluconazole] (first compound 12.5 µM) the “biofilm OD600” value [1] was 0.262 ± 0.0084 and the “biofilm OD600” value [2] was 0.107 ± 0.0069.

With `N=C(N)Nc1ccc(C(=O)Oc2ccc3cc(C(=N)N)ccc3c2)cc1` [Nafamostat mesylate] + OC(Cn1cncn1)(Cn1cncn1)c1ccc(F)cc1F [fluconazole] (first compound 12.5 µM) the “biofilm OD600” value [1] was 0.262 ± 0.011 and the “biofilm OD600” value [2] was 0.104 ± 0.0089.

`NCCCC[C@H](N[C@@H](CCc1ccccc1)C(=O)O)C(=O)N1CCC[C@H]1C(=O)O` [Lisinopril] + C[C@@H]1[C@H](O)[C@@H](C)/C=C/C=C/C=C/C=C/C=C/C=C/C=C/[C@H](O[C@@H]2O[C@H](C)[C@@H](O)[C@H](N)[C@@H]2O)C[C@@H]2O[C@](O)(C[C@@H](O)C[C@@H](O)[C@H](O)CC[C@@H](O)C[C@@H](O)CC(=O)O[C@H]1C)C[C@H](O)[C@H]2C(=O)O [amphotericin B] (first compound 12.5 µM) was tested, and the “biofilm OD600” value [1] was 0.27 ± 0.012 and the “biofilm OD600” value [2] was 0.173 ± 0.014.
